PostGolgi ctrl: inhibits growth of the yeast control strain; efflux-deficient yeast background strain, growth absorbance A615, 16 h; inhibition, % at 10 µM; hit rate 5% among 98,000; AID 738
PLAP act: human PLAP activation. P05187. purified PLAP enzyme, luminescent substrate read-out; hits give high values. activation fold at 20 µM. hit rate 1.2% among 96,000. AID 696; in the data active = activation fold above about 2
PostGolgi yeast: growth inhibition of a yeast mutant, post-Golgi transport screen; post-Golgi transport phenotypic cell assay; hit rate 0.9% among 98,000; inhibition, % at 10 µM;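 also: yeast cells grown in 1536-well plates; yeast grown about 18 h at 30C before absorbance read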
Cav32 inh: blocks human Cav3.2 T-type calcium channel. B-score at 10 µM. hit rate 4% among 100,000. AID 449739. Cav3.2-expressing cells, Fluo-4 calcium fluorescence FDSS; hits give low values. O95180;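 active = single-dose well whose peak fluorescence ratio is a statistical outlier from its plate by either plate-standardised score or position-corrected B-score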
Target sequence (O95180 whole entry, looked up): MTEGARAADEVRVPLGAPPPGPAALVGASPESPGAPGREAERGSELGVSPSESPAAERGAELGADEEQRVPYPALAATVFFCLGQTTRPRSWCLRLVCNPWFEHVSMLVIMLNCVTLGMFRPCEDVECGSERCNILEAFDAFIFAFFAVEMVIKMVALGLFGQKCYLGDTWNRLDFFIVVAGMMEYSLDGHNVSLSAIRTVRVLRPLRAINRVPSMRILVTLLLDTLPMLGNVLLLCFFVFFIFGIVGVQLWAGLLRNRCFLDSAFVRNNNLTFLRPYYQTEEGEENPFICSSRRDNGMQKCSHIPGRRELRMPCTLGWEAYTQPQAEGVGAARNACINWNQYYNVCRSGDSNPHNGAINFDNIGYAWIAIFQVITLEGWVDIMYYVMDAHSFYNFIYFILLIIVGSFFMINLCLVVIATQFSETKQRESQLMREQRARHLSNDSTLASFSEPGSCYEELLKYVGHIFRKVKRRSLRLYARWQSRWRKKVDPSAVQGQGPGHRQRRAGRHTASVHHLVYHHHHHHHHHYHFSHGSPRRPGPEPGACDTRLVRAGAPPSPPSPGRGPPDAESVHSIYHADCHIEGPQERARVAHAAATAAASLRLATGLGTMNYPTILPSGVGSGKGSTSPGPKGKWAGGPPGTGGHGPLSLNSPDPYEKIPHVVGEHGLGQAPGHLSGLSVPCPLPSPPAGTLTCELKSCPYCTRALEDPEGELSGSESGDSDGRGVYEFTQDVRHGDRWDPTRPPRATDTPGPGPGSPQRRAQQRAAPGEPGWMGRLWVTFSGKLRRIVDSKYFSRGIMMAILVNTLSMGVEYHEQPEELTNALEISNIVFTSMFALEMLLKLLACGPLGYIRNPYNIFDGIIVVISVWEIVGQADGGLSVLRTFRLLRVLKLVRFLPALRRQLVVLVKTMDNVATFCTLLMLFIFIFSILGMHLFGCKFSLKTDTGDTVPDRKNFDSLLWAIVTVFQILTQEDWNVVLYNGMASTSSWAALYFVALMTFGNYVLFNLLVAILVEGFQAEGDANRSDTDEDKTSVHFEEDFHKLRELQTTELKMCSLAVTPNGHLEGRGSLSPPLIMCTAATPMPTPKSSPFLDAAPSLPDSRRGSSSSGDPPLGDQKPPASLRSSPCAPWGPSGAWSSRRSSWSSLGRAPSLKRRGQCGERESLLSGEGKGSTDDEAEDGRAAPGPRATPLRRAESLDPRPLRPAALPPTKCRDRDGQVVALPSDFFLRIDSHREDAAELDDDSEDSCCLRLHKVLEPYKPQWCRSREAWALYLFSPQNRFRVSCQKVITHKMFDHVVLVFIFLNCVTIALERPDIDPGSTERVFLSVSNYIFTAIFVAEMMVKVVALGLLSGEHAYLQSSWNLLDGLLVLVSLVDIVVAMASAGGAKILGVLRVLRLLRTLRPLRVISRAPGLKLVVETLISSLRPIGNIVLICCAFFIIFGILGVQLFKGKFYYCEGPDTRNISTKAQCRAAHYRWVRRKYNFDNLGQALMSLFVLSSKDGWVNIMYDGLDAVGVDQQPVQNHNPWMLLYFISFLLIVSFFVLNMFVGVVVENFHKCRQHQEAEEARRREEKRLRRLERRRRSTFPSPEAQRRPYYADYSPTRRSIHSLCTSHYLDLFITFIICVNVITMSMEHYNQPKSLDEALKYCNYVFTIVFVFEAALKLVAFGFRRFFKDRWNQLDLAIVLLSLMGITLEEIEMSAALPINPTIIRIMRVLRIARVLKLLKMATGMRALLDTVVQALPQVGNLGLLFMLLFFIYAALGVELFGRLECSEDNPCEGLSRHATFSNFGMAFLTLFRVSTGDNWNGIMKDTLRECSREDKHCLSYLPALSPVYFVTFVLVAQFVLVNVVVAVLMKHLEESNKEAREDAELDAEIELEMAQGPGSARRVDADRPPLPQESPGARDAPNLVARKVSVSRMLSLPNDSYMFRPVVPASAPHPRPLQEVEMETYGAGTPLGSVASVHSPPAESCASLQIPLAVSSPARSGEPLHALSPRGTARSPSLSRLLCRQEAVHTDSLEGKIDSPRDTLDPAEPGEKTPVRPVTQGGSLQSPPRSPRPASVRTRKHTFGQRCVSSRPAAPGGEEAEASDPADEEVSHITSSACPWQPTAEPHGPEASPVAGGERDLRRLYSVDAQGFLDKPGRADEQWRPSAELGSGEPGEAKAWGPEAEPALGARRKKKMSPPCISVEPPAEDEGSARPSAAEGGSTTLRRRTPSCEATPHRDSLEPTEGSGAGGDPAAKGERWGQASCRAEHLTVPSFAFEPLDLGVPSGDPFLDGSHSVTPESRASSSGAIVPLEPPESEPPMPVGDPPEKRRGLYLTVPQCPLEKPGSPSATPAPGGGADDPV
hDAT+cocaine: modulates human dopamine transporter uptake under cocaine; Q01959; LLC-PK1 hDAT cells, [14C]-dopamine uptake with cocaine IC80; actives deviate in either direction; B-score at 10 µM; hit rate 1.3% among 110,000;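 active = Z score or B-score, a plate-position-corrected score, falls beyond the plate's 99.7% confidence bounds, in either direction; inactive = both scores lie inside the 99.7% bounds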;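 also: scored against the spread of the other compound wells on the same plate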
D1 allo mod: allosterically modulates the human D1 dopamine receptor. HEK293 D1, CRE-luciferase, dopamine EC30 potentiation; actives deviate in either direction. B-score at 10 µM. hit rate 5.9% among 58,000. AID 641;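 active = luminescence count or its row- and column-corrected plate score outside the 99.7% band of the plate's sample wells, on either side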
Starred values were filed as active, the others as inactive; . = no result shown. Rows were chosen to be rich in hits. Some 12% of all compounds tested hit in one or more screens of this group. Rule as the data show it, unless noted: active = inhibition above about 30%; inactive = the rest.

SMILES | PostGolgi ctrl | PLAP act | PostGolgi yeast | Cav32 inh | hDAT+cocaine | D1 allo mod
COC(=O)[C@H](Cc1ccccc1)NC(=O)NCc1cccs1 | 1.6 | 0.7 | 2.6 | 0.4 | -0.0278 | .
COc1ccc(CNC(=O)Oc2ccccc2)cc1Cl | -3.0 | 0.8 | -5.1 | -5.19* | -0.477 | .
Cc1cccc(NC(=O)Cn2c(=O)oc3ccccc32)c1 | 4.0 | 1 | -4.0 | -0.15 | -1.97 | -2.11
CCOC(=O)C1CCN(C(=O)CCc2c(C)nc3cc(-c4ccccc4)nn3c2C)CC1 | 22.0 | 1.5 | -11.1 | 0.0763 | 0.356 | .
CCCCCCCCCn1c2c(c(=N)c3c1CCC3)CCC2 | . | . | . | -6.18* | 1.38 | .
COc1ccccc1N1CCN(C(=O)c2cnn3cccnc23)CC1 | -2.3 | 1 | 1.5 | . | 0.0846 | 0.832
COc1ccc2[nH]c(=O)c(CN(C(=O)c3ccco3)C3CCCCC3)cc2c1 | 5.1 | 1.5 | -1.2 | 0.785 | -0.0991 | .
O=C(CSc1n[nH]c(=O)n1C1CC1)Nc1cc(Cl)ccc1Oc1ccccc1 | 7.5 | 1.3 | -4.8 | -6.03* | -0.31 | -2.52
CCOc1ccc(S(=O)(=O)Nc2ccc(F)cc2)c(C)c1C | 54.9* | 1.2 | -13.8 | -4.7* | -1.79 | .
CCO[C@H]1OC(C(N)=O)=C[C@@H](C(C)(C)C)[C@@H]1CCCO | . | . | . | 1.15 | 0.521 | .
OC(c1ccc(OCc2ccccc2)cc1)c1nnc(-c2ccccc2)o1 (stereo not drawn) | 26.2 | 0.8 | -3.9 | . | . | .
O=C(NCc1ccccn1)C1Nc2ccc(C(F)(F)F)cc2C2C=CCC12 (stereo not drawn) | . | . | . | 0.00435 | 0.242 | .
Cc1cccc(-c2noc(CCCC(=O)Nc3cccnc3)n2)c1 | 5.8 | 1.2 | -4.5 | . | . | .
Cc1cc(C)c(C)c(S(=O)(=O)N2C(=S)NC(=O)C2C(C)C)c1C (stereo not drawn) | 43.9* | 1.1 | 7.5 | -0.99 | -0.152 | .
CCn1ncc(Br)c1C(=O)N(C)C12CC3CC(CC(C3)C1)C2 | 20.6 | 1.1 | 3.4 | -5.06* | 0.717 | -0.106
CC(C)(C)C(=O)/C(C#N)=c1\s/c(=C\c2ccncc2)c(=O)n1CCCN1CCOCC1 | . | 1.7 | . | . | . | -0.461
O=C(c1cc(-c2ccco2)nn1-c1cccc(Cl)c1)N1CCCCC1 | 9.2 | 1.3 | -2.4 | -5.88* | 0.463 | 4.51
O=C(O)CSc1nnc(-c2cccnc2)n1Cc1ccccc1 | 6.3 | 0.9 | 2.4 | 1.28 | -7.05* | -0.0327
COc1ccc2c(c1)c(CC(=O)Nc1ccc(C)cc1)c(C)n2C(=O)c1ccc(Cl)cc1 | 6.7 | 1.4 | -3.3 | -3.92* | -0.00714 | .
CCn1nnnc1-c1ccc(OC)c(S(=O)(=O)NCCc2ccccc2)c1 | . | 1.5 | . | 0.866 | -0.471 | 0.0667
Cc1ccc2[nH]c(C(=O)O)c(NC(=O)CN3CCN(c4cccc(C)c4C)CC3)c2c1 | 2.1 | 1.5 | 0.5 | -4.95* | 1.09 | 0.163
Cc1c(C(=O)N2CCc3ccccc3C2)sc2nc(-c3ccccc3)cn12 | 46.9* | 1.3 | 5.0 | -1.3 | 2.29 | 0.393
Cc1cc(C)c2nc(Cl)c(CN(Cc3ccco3)C(=O)Nc3ccccc3C)cc2c1 | 34.5* | 1.3 | 7.0 | -3.8 | -0.339 | .
CCN(Cc1cc2cc(OC)ccc2[nH]c1=O)C(=O)Cc1ccc(OC)cc1 | -4.3 | 1 | 2.1 | . | -3.21* | 1.04
O=C(O)c1[nH]c2ccc(Cl)cc2c1CC(=O)N1CCN(C(=O)c2ccco2)CC1 | 6.1 | 1.4 | 7.1 | . | -0.641 | -0.028
SMILES | PostGolgi ctrl | PLAP act | PostGolgi yeast | Cav32 inh | hDAT+cocaine | D1 allo mod
CCOC(=O)/C=C/C(=O)OCC(=O)Nc1ccc(Cl)cn1 | 10.1 | 1.2 | -2.9 | 3.37* | 0.634 | .
COCCCn1c(SCc2ccccc2)nc2cc(OC)c(OC)cc2c1=N | 30.0 | 1.4 | -4.7 | -0.149 | 8.21* | .
O=C(CN(C(=O)c1cc2c(s1)CCC2)C1CCCC1)NCc1cccs1 | -6.7 | 1.3 | -5.8 | -2.56 | 0.00885 | 0.0223
Cn1c(=O)c2c(nc(N3CCN(c4ccccc4)CC3)n2CCCc2ccccc2)n(C)c1=O | 2.1 | 0.9 | 1.5 | 0.389 | 0.00523 | -0.49
N#C/C(=C(/O)COC(=O)Cc1c[nH]c2ccccc12)c1nc2ccccc2[nH]1 | 2.4 | 1.4 | 12.1 | -7* | -0.153 | 0.00324
Cc1cccc(OCC(=O)O/N=C(\N)Cc2ccc(Cl)cc2)c1 | -1.8 | 0.9 | 30.2* | -0.349 | -0.0373 | .
CCCn1c(SCC(=O)Nc2ccccc2Oc2ccccc2)n[nH]c1=O | 0.4 | 1.7 | -8.2 | 0.834 | -0.758 | .
COc1cccc(/C(O)=C2/C(=O)C(=O)N(CCN3CCOCC3)C2c2cccs2)c1 (stereo not drawn) | 7.7 | 1 | -5.5 | . | . | 0.51
CC1CCC(n2c(=S)[nH]c3ccccc3c2=O)CC1 (stereo not drawn) | 49.4* | 0.8 | 3.0 | -0.264 | -0.0444 | 0.585
O=C(Nc1cccnc1)Nc1ccc(F)c(Cl)c1 | 12.7 | 1 | 1.6 | -0.88 | -4.3* | .
CCCCN(Cc1ccccc1)S(=O)(=O)c1cc(Br)cc2c1N(C(C)=O)C(C)C2 (stereo not drawn) | 36.2* | 1.7 | 9.6 | -3.26* | -0.0936 | .
CCN=c1sc2ccccc2n1CC(O)COc1ccccc1 (stereo not drawn) | 24.7 | 1.6 | 6.2 | -4.17* | -0.376 | .
O=C(C1=C[C@H](C2CC2)C[C@H](OCCCCO)O1)N1CCOCC1 | . | . | . | 0.468 | -0.885 | .
O=C(Nc1ncn[nH]1)c1ccc(Cl)c(S(=O)(=O)N2CCCCCC2)c1 | 3.3 | 2.1* | -5.4 | 0.0155 | -0.428 | .
Cc1ccc2nc(SCC(=O)c3cc(C)n(C)c3C)[nH]c2c1 | 32.9* | 1.1 | 1.4 | -0.165 | 1.06 | .
CCOC(=O)c1ccc(-n2c(=O)[nH]c3ccccc3c2=O)cc1 | 11.0 | 2* | -2.6 | 0.302 | -0.128 | -0.43
COC(=O)c1[nH]c2ccc(C)cc2c1NC(=O)CN1CCN(C(=O)c2ccccc2)CC1 | 5.4 | 0.9 | 2.8 | 1.22 | 2.66* | -0.0827
CCOC(=O)c1c(NC(=O)c2ccccc2Br)sc2c1CCc1ccccc1-2 | 19.2 | 0.9 | -7.1 | 0.833 | 0.014 | .
O=C(CCSc1nc(-c2ccco2)cc(C(F)(F)F)n1)N1CCCc2ccccc21 | 37.8* | 1.6 | -2.8 | -3.6* | 0.368 | -0.589
CCCC(C(=O)NCc1ccco1)N(C(=O)CNS(=O)(=O)c1ccccc1)c1ccccc1OC (stereo not drawn) | 2.5 | 1.5 | -14.8 | -5.43* | 0.173 | -0.703
COc1ccc(C(c2nnnn2Cc2ccc(F)cc2)N2CCN(c3ccc(OC)cc3)CC2)cc1 (stereo not drawn) | 28.9 | 1.5 | 2.9 | . | -0.0912 | -0.901
C=CCn1c(SCC(=O)Nc2cccc3ccccc23)nnc1-c1cnccn1 | -1.0 | 1 | 4.1 | 0.264 | -0.048 | .
O=C(CCC(=O)c1ccc(F)cc1)OC1CCOC1=O (stereo not drawn) | -3.5 | 1.2 | -3.7 | -0.00984 | -1.28 | 0.0533
CCCCN(CCCNC(=O)c1ccc2nc(N3CCOCC3)sc2c1)Cc1ccccc1 | -3.2 | 2.2* | 1.6 | 0.838 | 2.62* | .
Cc1sc2ncnc(OCC(=O)NCC3CCCO3)c2c1C (stereo not drawn) | -2.4 | 1 | -7.5 | 0.354 | -3.27* | 0.618
